Broadly, the inhibition is the percentage by which the read-out fell short of the control.

Activity calls are given as the source filed them.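 How the source made its calls: active means inhibition of at least 60% at a 114 µM dose; inconclusive means inhibition from 30% up to under 60% at that dose; inactive means inhibition under 30% at 114 µM.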

This note sets out measurements from PubChem BioAssay AID651625 (National Center for Advancing Translational Sciences (NCATS), 2012).

The target of this test is Ubiquitin carboxyl-terminal hydrolase 5 (Homo sapiens) (UniProt P45974). Nature of the test: Inhibitors of USP1/UAF1: SAR in USP5 diubiquitin SDS-PAGE gel assay. Conditions: USP5 K63 diubiquitin cleavage, 1 h; series mostly up to 114 µM; inhibition: at the top concentration. An excerpt: Deubiquitinating enzymes (DUBs) are a class of enzymes that can cleave isopeptide bond formed between the C-terminal carboxylate of ubiquitin and a lysine side-chain amino group on the target protein. Among them, ubiquitin specific proteases (USPs) constitute the largest DUB family. Human USPs are emerging as promising targets for pharmacological intervention because of their connection to a number of human diseases, including prostate, colon and breast cancer (1, 2), pediatric acute lymphoblastic leukemia (3), and familial cylindromatosis (4). The advantage of inhibiting USPs lies in the potential specificity of therapeutic intervention that can lead to better efficacy and reduce nonspecific side effects. In a collaboration between the University of Delaware and the NIH Chemical Genomics Center, a high-throughput screen assay was developed to screen for USP1/UAF1 inhibitors (5). This assay is a selectivity assay that tested for activity in a USP5 diubiquitin SDS-PAGE gel assay and inactivity is the desired outcome for this assay. […]
Ubiquitin carboxyl-terminal hydrolase 5 (Homo sapiens), sequence (P45974 whole entry, looked up): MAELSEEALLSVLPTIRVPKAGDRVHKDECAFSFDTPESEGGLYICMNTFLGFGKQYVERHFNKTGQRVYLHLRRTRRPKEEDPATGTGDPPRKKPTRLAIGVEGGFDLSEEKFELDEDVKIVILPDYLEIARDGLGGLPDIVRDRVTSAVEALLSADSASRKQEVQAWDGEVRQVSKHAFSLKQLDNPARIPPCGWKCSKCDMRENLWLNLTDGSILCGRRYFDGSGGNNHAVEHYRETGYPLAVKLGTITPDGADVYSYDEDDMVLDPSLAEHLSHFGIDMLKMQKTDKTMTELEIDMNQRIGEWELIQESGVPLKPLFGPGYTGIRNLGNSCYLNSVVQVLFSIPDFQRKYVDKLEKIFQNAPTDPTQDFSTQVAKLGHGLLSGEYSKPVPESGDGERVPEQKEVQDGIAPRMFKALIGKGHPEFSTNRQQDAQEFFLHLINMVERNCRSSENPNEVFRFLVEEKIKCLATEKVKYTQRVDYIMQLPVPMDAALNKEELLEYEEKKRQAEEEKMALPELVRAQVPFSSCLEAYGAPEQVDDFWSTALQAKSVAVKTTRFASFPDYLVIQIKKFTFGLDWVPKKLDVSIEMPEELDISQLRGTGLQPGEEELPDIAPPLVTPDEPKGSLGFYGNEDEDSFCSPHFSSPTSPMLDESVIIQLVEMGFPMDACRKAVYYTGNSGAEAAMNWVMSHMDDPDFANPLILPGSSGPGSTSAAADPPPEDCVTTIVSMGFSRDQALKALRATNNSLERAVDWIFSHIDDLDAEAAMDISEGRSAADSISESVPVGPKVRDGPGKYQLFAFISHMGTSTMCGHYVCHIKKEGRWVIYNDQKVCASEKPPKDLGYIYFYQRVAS
The inhibition assay contains 5 nM USP5, 2 microM K63 linked diubiquitin, and inhibitors at varied concentrations (0.08 microM - 114 microM). […] The intensity of the individual diubiquitin and monoubiquitin band was quantified using Quantity One 4.3.1 (Biorad, Hercules, CA). The percentage of the conversion was determined and used to calculate the reaction rate. […]
For the molecule `Cc1cnc(-c2ccccc2C(C)C)nc1NCc1ccc(-n2ccnn2)cc1`, the “inhibition” value was 2% (inactive).
